Test systems include EPHA3; EPHA4; EPHA5; EPHA6; EPHA7; EPHA8; EPHB1; EPHB2; EPHB3; EPHB4; EPHB6; ERBB2; ERBB3; ERBB4.
Conditions in all cases: concentration: 1 μM, replicates: in singlicate; n = 1
The next test deals with T1, ERK1.
T1 construct: gene MAPK3

For the next test, the system named is T2, ERK2.
T2 construct: gene MAPK1

A further test deals with T3, ERK3.
T3 construct: gene MAPK6

The subject of another test is T4, ERK4.
T4 construct: gene MAPK4

Another test concerns T5, ERK5.
T5 construct: gene MAPK7

Another test has as its system T6, ERK8.
T6 construct: gene MAPK15
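Also: KINOMEscan kinase panel screen.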

Consider `Fc1ccc(-c2nn3c(OCC(F)(F)F)cccc3c2-c2ccncc2)cc1` [GW514784], for which the “%Inh” value was found to be 24% with EPHA3; 3% in the test with EPHA4; 0% in the test on EPHA5; 11% in the test on EPHA6; 0% in the test with EPHA7; 13% with EPHA8. The “%Inh” value with EPHB1 worked out at 16%; in the test with EPHB2 it was 0%; in the test with EPHB3, 6%; in the test with EPHB4 it was 1%; with EPHB6 it was 0%; in the test on ERBB2, 59%. Further, the “%Inh” value was found to be 29% in the test with ERBB3; 37% in the test on ERBB4; 0% in the test on ERK1; 0% with ERK2; 6% in the test on ERK3; 9% with ERK4. Also, the “%Inh” value with ERK5 and in the test on ERK8 was 0% throughout.
Turning to `COc1ccc(COc2cc(-n3cnc4ccccc43)sc2C(N)=O)cc1` [GSK1024304], the “%Inh” value with EPHA3 was determined as 11%; in the test with EPHA4, 0%; in the test with EPHA5 it was 0%; with EPHA6 it was 0%; in the test on EPHA7, 6%; in the test with EPHA8, 19%. For the same compound, the “%Inh” value with EPHB1 worked out at 12%; in the test with EPHB2 it was 9%; in the test with EPHB3, 0%; in the test with EPHB4, 11%; in the test with EPHB6, 0%; with ERBB2, 28%. The “%Inh” value with ERBB3 came to 0%; in the test on ERBB4, 24%; with ERK1, 5%; with ERK2 it was 0%; with ERK3, 15%; in the test with ERK4 it was 13%. For the same compound, the “%Inh” value in the test on ERK5 is listed as 8%; in the test on ERK8, 0%.
With `Cl.Oc1cccc(Nc2ccnc3cc(-c4ccncc4)ccc23)c1` [GW494601], the “%Inh” value in the test on EPHA3 was found to be 76%; with EPHA4, 84%; with EPHA5, 95.3%; in the test with EPHA6 it was 88%; in the test on EPHA7, 0%; in the test on EPHA8, 97%. Moreover, the “%Inh” value in the test with EPHB1 is reported as 96.2%; in the test on EPHB2, 70%; in the test with EPHB3 it was 27%; in the test on EPHB4 it was 94.2%; with EPHB6 it was 86%; with ERBB2, 0%. Besides, the “%Inh” value with ERBB3 stood at 40%; with ERBB4 it was 38%; in the test with ERK1, 0%; with ERK2 it was 0%; in the test with ERK3 it was 2%; in the test on ERK4, 26%. Moreover, the “%Inh” value with ERK5 and in the test on ERK8 was 0% in each case.
Consider `Cc1cccc(-c2nc(-c3ccc(S(C)(=O)=O)cc3)sc2-c2ccncc2)c1`, for which the “%Inh” value is 9% with EPHA3; 48% in the test with EPHA4; 1% in the test on EPHA5; 44% with EPHA6; 19% in the test with EPHA7; 21% in the test with EPHA8. For the same compound, the “%Inh” value with EPHB1 came to 14%; in the test with EPHB2, 13%; with EPHB3 it was 34%; with EPHB4 it was 41%; with EPHB6, 46%; in the test on ERBB2 it was 4%. The “%Inh” value with ERBB3 came to 9%; in the test with ERBB4 it was 0%; with ERK1, 6%; in the test with ERK2, 29%; in the test with ERK3 it was 6%; in the test on ERK4 it was 0%. The “%Inh” value was found to be 2% in the test on ERK5 and 0% in the test with ERK8.
Consider `Cc1cccc(-c2nc(Nc3ccc4ncsc4c3)c3ccccc3n2)n1` [GW867588], for which the “%Inh” value with EPHA3 is on record as 22%; in the test with EPHA4, 21%; with EPHA5, 6%; in the test on EPHA6 it was 21%; in the test with EPHA7, 0%; with EPHA8, 4%. Also, the “%Inh” value in the test with EPHB1 stood at 30%; with EPHB2, 0%; in the test on EPHB3, 22%; in the test with EPHB4, 0%; in the test on EPHB6 it was 0%; in the test with ERBB2, 6%. The “%Inh” value was determined as 21% in the test with ERBB3; 25% in the test with ERBB4; 0% with ERK1; 2% with ERK2; 0% in the test with ERK3; 0% with ERK4. For the same compound, the “%Inh” value with ERK5 and in the test on ERK8 was 0% throughout.
With `COc1ccc(Nc2nccc(N3CCC(NC(=O)Nc4cc(C)ccc4C)C3)n2)cc1` (centres unmarked) [GSK1379741], the “%Inh” value with EPHA3 was determined as 0%; in the test with EPHA4, 12%; with EPHA5 it was 0%; in the test with EPHA6, 0%; in the test with EPHA7 it was 5%; with EPHA8, 2%. The “%Inh” value in the test on EPHB1 was 14%; with EPHB2 it was 27%; in the test on EPHB3 it was 8%; with EPHB4, 9%; in the test on EPHB6, 0%; with ERBB2, 6%. Moreover, the “%Inh” value in the test on ERBB3 stood at 0%; in the test with ERBB4, 52%; with ERK1 it was 0%; in the test with ERK2 it was 0%; with ERK3, 0%; with ERK4, 1%. Moreover, the “%Inh” value in the test with ERK5 and in the test on ERK8 was 0% throughout.
With `Fc1ccc(-c2ncn(CCCN3CCOCC3)c2-c2cccnc2)cc1` [SB-211743], the “%Inh” value in the test with EPHA3 was determined as 1%; with EPHA4, 0%; with EPHA5, 11%; with EPHA6 it was 0%; in the test with EPHA7, 0%; with EPHA8, 3%. The “%Inh” value in the test on EPHB1 stood at 20%; in the test with EPHB2, 0%; in the test on EPHB3 it was 0%; with EPHB4, 0%; in the test with EPHB6 it was 0%; in the test on ERBB2, 0%. For the same compound, the “%Inh” value is listed as 0% in the test with ERBB3; 0% with ERBB4; 0% in the test with ERK1; 8% with ERK2; 0% in the test on ERK3; 0% in the test on ERK4. The “%Inh” value in the test with ERK5 amounted to 0%; with ERK8, 29%.
For the compound `CC(C)Oc1ccc2c(-c3ccnc(Nc4ccc(N5CCN(C)CC5)cc4)n3)cnn2n1` [GW696155], the “%Inh” value with EPHA3 is recorded as 33%; in the test with EPHA4, 1%; with EPHA5, 0%; in the test on EPHA6, 11%; with EPHA7 it was 7%; in the test on EPHA8 it was 9%. Further, the “%Inh” value stood at 9% in the test with EPHB1; 0% in the test with EPHB2; 13% with EPHB3; 26% in the test on EPHB4; 70% in the test with EPHB6; 53% with ERBB2. The “%Inh” value amounted to 14% in the test on ERBB3; 39% in the test with ERBB4; 0% in the test with ERK1; 0% with ERK2; 92.1% in the test on ERK3; 47% in the test with ERK4. For the same compound, the “%Inh” value came to 45% in the test with ERK5 and 98% with ERK8.
For the compound `Cc1c2ccc(N(C)c3ccnc(Nc4cccc(S(N)(=O)=O)c4)n3)cc2nn1Cc1ccccc1.Cl.Cl` [GW787226], the “%Inh” value with EPHA3 turned out to be 15%; in the test with EPHA4 it was 21%; in the test with EPHA5, 0%; in the test with EPHA6, 19%; in the test with EPHA7, 0%; in the test on EPHA8 it was 39%. The “%Inh” value was determined as 12% in the test with EPHB1; 20% in the test with EPHB2; 7% in the test on EPHB3; 0% in the test with EPHB4; 98.9% with EPHB6; 0% in the test on ERBB2. Further, the “%Inh” value in the test with ERBB3, in the test on ERBB4, with ERK1, with ERK2, in the test with ERK3 and in the test with ERK4 was 0% each time. Moreover, the “%Inh” value with ERK5 was found to be 12%; in the test on ERK8, 3%.
As to `O=C1Cc2cc(Nc3nc(NCc4cccc(S(=O)(=O)C(F)(F)F)c4)ncc3C(F)(F)F)ccc2N1`, the “%Inh” value in the test on EPHA3 came out at 0%; with EPHA4, 0%; in the test with EPHA5, 10%; with EPHA6, 0%; in the test on EPHA7 it was 0%; with EPHA8 it was 0%. Besides, the “%Inh” value amounted to 0% with EPHB1; 0% in the test on EPHB2; 1% in the test on EPHB3; 8% with EPHB4; 0% in the test on EPHB6; 6% with ERBB2. Further, the “%Inh” value came out at 9% in the test with ERBB3; 4% with ERBB4; 0% in the test with ERK1; 9% in the test with ERK2; 31% in the test on ERK3; 25% in the test with ERK4. Also, the “%Inh” value with ERK5 and in the test with ERK8 was 0% in each case.
